Bioassay records (PubChem)
IL1B secr inh = qHTS for Inhibitors of Inflammasome Signaling: IL-1-beta AlphaLISA Primary Screen | THP-1 LPS/ATP IL-1B secretion, AlphaLISA, 16 h; active compounds read low | activity change, % at 57.5 µM | 360,000 compounds, 4.7% hits; in the data active = activity change below about -50%; inconclusive = mostly about -30% to -49%
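Secreted IL-1B measured by AlphaLISA bead assay after 16 h compound exposure of THP-1 cells; compounds (final up to 57.5 uM) added 1 h before LPS (250 ng/mL) and ATP (1.25 mM) stimulation; lower signal means less secretion.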
HepG2 viability = qHTS for Inhibitors of TGF-b: Cytotox Counterscreen; Potency, µM (doses to about 46.1 µM), hits mostly cytotoxic; AID 588856, 2011; 410,000 compounds, 0.76% hits; HepG2 CAGA-GFP viability, ATP luminescence, 18 h
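HepG2 CAGA-GFP cells (1000/well, DMEM with 1% FBS) received compound, then TGF-beta at 500 pg/mL final, and were incubated 18 hours at 37 degrees C. Viability was read by CellTiter-Glo luminescence. Media-only wells were set as complete cell-killing and DMSO as no toxicity.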
TGFb inhibitor = qHTS for Inhibitors of TGF-b; 410,000 compounds, 1.2% hits; AID 588855, 2011; Potency, µM (top dose mostly 46.1 µM), most hits filed as inhibitors; HepG2 CAGA-GFP TGF-b/SMAD3 reporter, GFP fluorescence, 18 h; TGF-beta stimulated, 500 pg/mL final; note: nearly all actives have a fitted effect of over 65% in size
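Per well, imaged GFP fluorescence of HEPG2 CAGA-GFP cells gives the signal; cells get compound, then TGF-beta (500 pg/mL final), 18 h at 37 degrees C; %Activity versus -TGF-beta and +DMSO controls.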
ATXN2 expr inh = Primary qHTS for Inhibitors of ATXN expression | 360,000 compounds, 0.72% hits | HEK-293 ATXN2-luciferase reporter, luminescence, 24 h | Potency, µM (series often up to 57 µM), most hits filed as inhibitors; note: nearly all actives have a fitted effect of over 55% in size
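ATXN2-luciferase reporter cells (luciferase flanked by upstream and downstream ATXN2 gene portions) were treated 24 h at 37 °C with compounds at up to 57 uM. SteadyGlo luminescence gave expression; GF-AFC fluorescence gave viability.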
S2 tox = Viability Counterscreen for Primary qHTS for Inhibitors of ATXN expression; 400,000 compounds, 0.49% hits; S2 cells (HEK-293 line with an ATXN2-luciferase reporter) viability, CellTiter-Fluor protease fluorescence, 24 h; AID 651635, 2014; Potency, µM (titrated, usually from 56.7 µM), actives largely listed as cytotoxic; note: nearly all actives have a fitted effect of over 40% in size
Numbers stand for hits; n = inactive; u = inconclusive; x = no result shown; ! = not active in a repeat; [ ] = another dose, or the depositor's remark. Most compounds without a hit are left out; they make up all but 5.7% or so of the library. Unless noted, calls come from the whole dose curve; as a rule, active = well fitted curve in the direction sought with a large enough effect; inconclusive = small, poorly fitted or top-dose-only effect, or another doubt; inactive = no such curve, though single readings can be large; an effect the other way counts as inactive or inconclusive.

SMILES	IL1B secr inh	HepG2 viability	TGFb inhibitor	ATXN2 expr inh	S2 tox
CCn1c(SCC(=O)NCc2ccco2)nnc1-c1ccc(N(C)C)cc1	x	n	n	x	x
COc1ccc(/C=N/NC(=O)NC23CC4CC(CC(C4)C2)C3)c(OC)c1	-69	n	n	n	n
CCCCCCCCCCCCCCCC[n+]1cccc2ccccc21	-102.3	11.2µM	6.31µM	u	17.8µM
COc1ccc(-n2nc(CCC(=O)N(C)O)cc2-c2ccc(Cl)cc2)cc1	x	x	x	u	n
COc1ccc(OC)c(NC(=O)CCc2c(C)nc3c(c(C)nn3C(C)(C)C)c2C)c1	x	n	n	n	n
COc1cc(/C=C(/C#N)c2ccccc2)ccc1Oc1ccc([N+](=O)[O-])cn1	-73.8	n	n	n	n
Cn1c(CN2CCCC2)nc2cc(NC(=O)COc3ccc(Cl)cc3)ccc21	-68.1	n	u	n	n
CCCCCCCCCC[n+]1ccc(/C=C/c2c(C)[nH]c3ccccc23)c2ccccc21	x	3.16µM	2.51µM	x	x
CCCCNCC1C(Oc2ccc(Cl)cc2)C(=O)N1c1ccccc1C (stereo not drawn)	-196	16µM	14µM	n	n
COc1cc(NC(=O)c2ccccc2)c(OC)cc1NC(=O)CN1CCCCC1	u	n	n	n	n
COC(CNC(=O)c1ccc2nc(-c3cccs3)c(-c3cccs3)nc2c1)OC	-51	n	n	n	n
CN(C)CCNc1ncnc2c1sc1nc(N3CCCC3)c3c(c12)CC(C)(C)OC3	-82	n	u	u	u
CCCc1ccc(-c2cc(C(=O)NC3=NCCS3)c3ccccc3n2)cc1	-53	n	n	n	n
CCc1sc(-c2cc3ccccc3oc2=O)nc1-c1ccc(C)cc1	x	n	n	x	x
O=C(c1cccs1)N1CCCc2cc(NS(=O)(=O)c3ccc(F)cc3F)ccc21	x	n	u	n	u
COC(=O)COc1ccc(S(=O)(=O)Nc2ccc3c(c2)OCCO3)cc1C	-73.4	n	n	n	n
NC1(C#Cc2ccc3c(=O)c4ccccc4sc3c2)CCCCC1	n	n	n	n	n
COc1ccc(C(=O)NCC(c2ccc(N(C)C)cc2)N2CCc3ccccc32)cc1 (stereo not drawn)	x	n	n	x	x
COc1cc(/C=C/c2nc(-c3ccccc3O)n[nH]2)cc(OC)c1OC	-120.6	11.2µM	u	n	n
Cc1c(C(=O)Nc2nc(-c3ccc(F)cc3)ns2)oc2ccc(Cl)cc12	x	n	n	x	x
CCc1cccc(C)c1Nc1c(-c2ccc(SC)cc2)nc2sccn12	x	n	20µM	x	x
CC1=CC(C)(C)Nc2ccc(OC(=O)CN3C(=O)CCC3=O)cc21	-101	16µM	n	u	n
CC(C)Oc1ccc(C(=O)N(Cc2ccco2)Cc2cccs2)cc1	x	n	n	x	x
CCC(=O)N1CCc2cc(CNC(=O)c3ccccc3C)ccc21	x	n	n	x	x
Cc1ccc(C(=O)N2CCCCC2)cc1NC1=C(Cl)C(=O)N(Cc2ccccc2)C1=O	-93.7	n	u	x	u
SMILES	IL1B secr inh	HepG2 viability	TGFb inhibitor	ATXN2 expr inh	S2 tox
O=C(Nc1ccc2c(c1)OCCO2)c1ccc(Cl)c([N+](=O)[O-])c1	-82	n	n	n	n
O=C(C[n+]1cccc2cccc(O)c21)c1ccc(F)cc1	x	n	n	x	x
COc1ccc(CCNC(=O)Cn2nnc(-c3cccc(C(F)(F)F)c3)n2)cc1OC	x	n	n	n	n
CCc1nc2cc(C(=O)N(C)CC3COCCO3)cc(NC(=O)c3ccccc3OC)c2n1C (stereo not drawn)	x	x	x	x	n
CCN(CC)C(=O)Oc1ccc2c(=O)c(-c3ccc(OC)cc3)coc2c1	-60	n	n	n	n
CCN(CC)CCCNC(=O)c1cc2nc3c(c(C(F)(F)F)n2n1)CCc1ccccc1-3	u	n	n	n[11.3 µM]	n
Cc1ccc(Cc2c(-c3ccco3)nc3c(C)cc(Br)cn23)cc1	-70	n	u	n	u
COCCN(C(=O)c1ccccc1F)c1nc(-c2ccc(OC)cc2)cs1	u	n	n	n	n
Cc1sc2c3ccsc3ccc2[n+]1C	-100	n	n	n	n
CCOC(=O)C(Cc1ccc(O)cc1)Nc1nc2ccccc2o1 (stereo not drawn)	-54	n	n	n	n
O=C(CSc1nc2sc3c(c2c(=O)[nH]1)CCCC3)Nc1ccccc1F	x	n	n	n	n
COc1ccc(C(=O)N(Cc2nc(-c3ccc(C)cc3)no2)C2CCCCC2)cc1OC	-67.0	n	u	n	n
Cc1ccc(S(=O)(=O)CC(=O)Nc2sc3c(c2C#N)CCCC3)cc1	x	n	u	x	x
CCS(=O)(=O)N1CCc2cc(C(=O)Nc3ccc(OC)c(Cl)c3)ccc21	x	n	n	n	u
CC(=O)c1cccc(NC(=O)CN2C(=O)CC(c3ccc(C)cc3C)=Nc3ccccc32)c1	x	n	n	x	x
C=C(C)c1cccc(C(C)(C)NC(=O)Nc2nncs2)c1	n	n	n	n	n
Cc1cccc(C)c1NC(=O)C(c1ccc(C#N)cc1)n1c(=O)c(-c2ccccc2)nc2ccccc21 (stereo not drawn)	-50	x	x	x	x
Cn1c(=O)c(C(=O)c2ccccc2)nc2ccccc21	n	n	n	n	n
CN(C)c1ncc(C2=C(Cl)C(=O)C(N3CCCC3)=C(Cl)C2=O)s1	-104	n	n	25µM	x
Cc1ccc2[nH]c(CN3CCC(CO)(CC4CCCCO4)CC3)c(C)c2c1 (stereo not drawn)	-113	n	n	n	n
Cc1ccccc1OCC(O)Cn1c(=N)n(CCN2CCCCC2)c2ccccc21 (stereo not drawn)	x	16µM	x	x	x
CCOc1cc(/C=C2/C(=O)ON=C2C)ccc1OCc1ccccc1F	-100	16µM	u	u	u
CCN(C(=O)C1CCCN(c2ncnc3c2nc2n3CCCCC2)C1)c1cccc(C)c1 (stereo not drawn)	x	n	u	u	u
COC(=O)c1c(OCc2ccccc2)cc(=O)n2c1CCN(Cc1cccc(C)n1)CC2	x	x	x	x	n
CCOC(=O)C1CN(S(C)(=O)=O)c2cc(CC(=O)OC)ccc2O1 (stereo not drawn)	-101.4	n	n	n	n
SMILES	IL1B secr inh	HepG2 viability	TGFb inhibitor	ATXN2 expr inh	S2 tox
COc1ccc(-c2ccoc2)cc1[C@H]1[C@H]2C=CC[C@@H](C)[C@@H]2C(=O)N1Cc1ccccc1	-66	n	u	u	n
O=CNc1cc(-c2cccc(F)c2)cn2c(-c3ccc(F)cc3)cnc12	n	n	u	n	n
CCOC(=O)CNC(=O)c1ccc2[nH]c3ccccc3c2c1	-62.8	n	u	x	u
O=C1C=C(c2ccccc2)C[C@H](c2cccs2)[C@H]1n1nnc([N+](=O)[O-])n1	-73	n	n	u	28µM
CC(=O)c1c(C(C)=O)c(C)n(-c2nc(-c3ccc(C)c(C)c3)c(C)s2)c1C	-67	n	n	n	n
COc1ccc(N(CC(=O)N2CCN(c3ccc(Cl)cc3)CC2)S(=O)(=O)c2c(C)n[nH]c2C)cc1	-62.4	n	n	u	n
